aSyn UTR act: Activators via SNCA 5'UTR binding, MLPCN; activity score, % (tested at 7.5 µM), hits read low; AID 1814, 2009; alpha-synuclein 5'UTR reporter, activators screen; 7.1% of 300,000 active; in the data active = activity score below about -60%
An asterisk follows results filed as active. These entries were drawn from the full list.

COc1ccc(NCc2nnc(SCC(=O)c3ccc(OC)cc3)n2C)cc1 was read as aSyn UTR act -127*.
`Cc1ccc(Cn2ccnc2C(=O)Nc2ccccc2)cc1` gave aSyn UTR act -156*.
Cc1ccsc1C1Nc2ccccc2-c2nc3ccccc3n21 (stereo not given) was read as aSyn UTR act -169*.
Screening O=C(Nc1cc(-c2nc3ccccc3s2)ccc1Cl)c1ccc2c(c1)OCO2 returned aSyn UTR act -70*.
`Cc1ccc(CNC(=O)/C=C/c2cccs2)cc1` gave aSyn UTR act -184*.
For Cc1cc(C(=O)CSc2n[nH]c(N)n2)c(C)n1-c1ccccc1 the results were aSyn UTR act -111*.
Screening COc1cccc(CN=C2Nc3ccccc3CS2)c1 returned aSyn UTR act -142*.
Screening N/C(=N\OC(=O)CCCc1ccccc1)c1ccccn1 returned aSyn UTR act -69*.
`CCOc1ccc(NC(=O)c2ccccc2CO)cc1` gave aSyn UTR act -86*.
`O=C(N/N=C/c1ccc2c(c1)OCO2)C(=O)Nc1ccccc1` gave aSyn UTR act -84*.
For Cc1ccnc(NC(=O)c2ccc(S(=O)(=O)N3CCC(C)CC3)cc2)c1 the results were aSyn UTR act -118*.
Screening O=C(c1cc2c(s1)-c1ccccc1OC2)N1CCc2ccccc2C1 returned aSyn UTR act -89*.
For CCOC(=O)c1ccc(NCc2nc3ccccc3n2C)cc1 the results were aSyn UTR act -172*.
`O=C(CN1CCCC1)Nc1ccc(NC(=O)Nc2ccccc2)cc1` gave aSyn UTR act -194*.
Screening CCOc1cc(N2CCOCC2)c(OCC)cc1NC(=O)c1cc(-c2ccco2)nc2ccccc12 returned aSyn UTR act 114.
For O=C(COC(=O)c1ccc[nH]c1=O)NCCc1ccc(Cl)cc1Cl the results were aSyn UTR act -98*.
`C/C(=N/NC(=O)c1cccs1)c1ccc(N2CCOCC2)cc1` gave aSyn UTR act -66*.
COc1ccc2nc(SCC(=O)NC3CC3)c(C#N)cc2c1 was read as aSyn UTR act -68*.
For O=C(CSc1nnc(-c2ccc(Br)cc2)o1)Nc1cccc(C(=O)O)c1 the results were aSyn UTR act 98.
For Cc1ccc2sc(-c3ccc(NC(=O)c4cc(-n5cnnc5)ccc4Cl)cc3)nc2c1 the results were aSyn UTR act -153*.
`COCC(C)NC(=O)CCc1nnc(C2(c3ccc(Cl)cc3)CCC2)o1` (stereo not given) gave aSyn UTR act -81*.
O=C(Nc1ccc(N2CCCC2)c(Cl)c1)c1cccnc1 was read as aSyn UTR act -112*.
COc1cc(OC)cc(C(=O)NCCOc2ccccc2)c1 was read as aSyn UTR act -121*.
`O=C(CNC(=O)c1ccc(Br)cc1)c1ccccc1` gave aSyn UTR act -94*.
For CCOC(=O)CNc1c(-c2ccc(OC)cc2)nc2ccc(Cl)cn12 the results were aSyn UTR act -127*.
For COc1ccc2[nH]c(=O)c(CN(c3ccccc3OC)S(=O)(=O)c3ccccc3)cc2c1 the results were aSyn UTR act -69*.
`COc1cccc2sc(N3CCN(C(=O)c4ccc([N+](=O)[O-])o4)CC3)nc12` gave aSyn UTR act -110*.
For CC(C)NCC(O)Cn1c2c(c3ccccc31)CCc1c-2cnn1-c1ccccc1 (stereo not given) the results were aSyn UTR act 108.
For c1cc2c(cc1-c1csc(NNC3=NCCCCC3)n1)OCCO2 the results were aSyn UTR act -70*.
Cc1ccc2[nH]c(C(=O)N/N=C/c3ccc([N+](=O)[O-])cc3)c(C)c2c1 was read as aSyn UTR act -63*.
For Cc1ccc(OCC(=O)c2cc(C)n(-c3ccccc3)c2C)c([N+](=O)[O-])n1 the results were aSyn UTR act 68.
`C=CCOc1ccc(CNc2nccs2)cc1` gave aSyn UTR act -74*.
`CC(C)(C)c1ccc(SCCc2ccccn2)cc1` gave aSyn UTR act -127*.
COc1ccc(/C=N/Nc2nncc3ccccc23)c(OC)c1 was read as aSyn UTR act -159*.
Cc1cc(C)c2c(=O)n(-c3ccccc3)[nH]c2n1 was read as aSyn UTR act -72*.
For CCCNC(=O)c1ccc2c(=O)c(O)c(-c3cccc(Br)c3)[nH]c2c1 the results were aSyn UTR act 84.
For O=C(NCCc1cccc(Cl)c1)c1cccnc1 the results were aSyn UTR act -84*.
Screening N#Cc1ccc(CO/N=C/c2ccccc2)cc1 returned aSyn UTR act -95*.
Screening CCc1nonc1NC(=O)c1oc2ccccc2c1C returned aSyn UTR act -75*.
For COc1cc(C(=O)NCC(=O)N2CCN(S(=O)(=O)c3cc(C)ccc3C)CC2)cc(OC)c1OC the results were aSyn UTR act -75*.
For Cc1ccc(CNC(=O)NC2CCCCC2)cc1 the results were aSyn UTR act -92*.
`Cc1ccc(C(=O)Nc2cccc(C(=O)N3CCN(C)CC3)c2)cc1` gave aSyn UTR act -98*.
Screening CC(=O)Cn1cnc2c(cnn2-c2ccc(C)c(C)c2)c1=O returned aSyn UTR act -106*.
For CC(=O)Nc1cccc(NC(=O)c2oc3ccccc3c2C)c1 the results were aSyn UTR act -272*.
Screening CC(C)c1ccc(NC(=S)NC2CCCCCC2)cc1 returned aSyn UTR act -185*.
Screening C=CCn1c(C)cc(C(=O)COc2nncc3ccccc23)c1C returned aSyn UTR act -123*.
`COc1cc(NC(=O)c2ccc(Cl)cc2)c(OC)cc1NC(=O)CN1CCCCC1` gave aSyn UTR act -68*.
COc1ccc2c(c1OC)C(=O)N(c1ccc(F)cc1)C2 was read as aSyn UTR act -159*.
`Nc1nc(CSC(=S)N2CCOCC2)nc(Nc2ccccc2)n1` gave aSyn UTR act -131*.
`O=C(Nc1cccs1)Nc1ccc(Br)cc1F` gave aSyn UTR act -185*.
For NC(=O)c1ccccc1N/C=C/C(=O)c1ccc(F)cc1 the results were aSyn UTR act -65*.
Screening COc1ccc(CC(=O)O/N=C(\N)c2ccc(OC)cc2)cc1 returned aSyn UTR act -86*.
CCOc1ccc2nc(N3CCCC(C(=O)NCCCN4CCCCC4)C3)sc2c1 (stereo not given) was read as aSyn UTR act -86*.
Screening CC(=O)c1ccc(OCc2cc(C(=O)N3CCCCC3c3cccnc3)no2)cc1 (stereo not given) returned aSyn UTR act -83*.
CCCc1cc(=O)n2[nH]c(-c3ccc(C)cc3)cc2n1 was read as aSyn UTR act -129*.
CCOc1ccc(-c2noc(CCC(=O)O)n2)cc1 was read as aSyn UTR act 60.
Screening Nc1c(N=Nc2ccccc2F)c(=O)[nH]n1-c1ccccc1 returned aSyn UTR act -125*.
Screening CCCc1cc(N2CCOCC2)n2ncc(-c3ccccc3)c2n1 returned aSyn UTR act -67*.
For O=C(Nc1ccccc1F)c1ccc2ncsc2c1 the results were aSyn UTR act -175*.
Screening O=C(O)c1cccc(N/N=C/c2ccc(OC(F)(F)F)cc2)c1 returned aSyn UTR act 64.
Screening Cn1c(CCNC(=O)c2cccs2)nnc1SCC(=O)Nc1nc(-c2ccccc2)cs1 returned aSyn UTR act -73*.
Screening Cc1cc(C(=O)Nc2ccc3c(c2)OCCO3)co1 returned aSyn UTR act -113*.
CCCCN(C)S(=O)(=O)c1ccc(C(=O)N(CCN(C)C)c2nc3ccc(C)cc3s2)cc1 was read as aSyn UTR act -74*.
Screening C(=C\c1nc(N2CCCC2)c2ccccc2n1)/c1ccccc1 returned aSyn UTR act -106*.
C/C(=N\NC(=O)c1c[nH]c2ccccc12)c1ccc2c(c1)OCO2 was read as aSyn UTR act -98*.
O=C(Nc1ccc(Cl)c(Cl)c1)C1=Cc2ccccc2OC1 was read as aSyn UTR act -202*.
